# ± gives the standard deviation.
# T1: HaloTag-ATRX ADD domain (163-292)
# T1 chain: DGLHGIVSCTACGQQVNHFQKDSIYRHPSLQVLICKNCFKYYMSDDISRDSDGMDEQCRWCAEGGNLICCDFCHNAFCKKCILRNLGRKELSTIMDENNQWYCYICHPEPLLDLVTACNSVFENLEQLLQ
# How the values were obtained:
# Assay in all cases: peptide microarray binding signal (635 nm), min-max normalized on array (fraction of array maximum); higher = stronger binding
# Conditions in all cases: peptide region: H2A 1-13
# [1] = target: T1, HaloTag-ATRX ADD domain (163-292)
# Protocol: (§1)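 Histone 13-mer peptides were synthesized as cellulose conjugates with a C-terminal 20-atom PEG linker and printed in triplicate on nitrocellulose. The sequence given is the unmodified backbone; PTMs (Kme1/2/3, Kac, Sph/Tph, Rme/Rme2a/Rme2s, Rcit) are listed in the label and the 'peptide modifications' condition. Slides were probed at 4 °C for 1 h with biotin-labelled (HQ)5-HaloTag reader fusions (ATRX-ADD, ING2-PHD) then streptavidin-Alexa647, or with rabbit histone antibodies then anti-rabbit Alexa647. The mean 635 nm signal of the triplicate spots was scaled 0-1 between the lowest and highest values on each array.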
# [2] = target: HaloTag-ING2 PHD (mouse Ing2 200-280)
# Protocol: as §1
# [3] = target: anti-H3K4me3 antibody ab8580
# Protocol: as §1
# [4] = target: anti-H3K9me3 antibody ab8898
# Protocol: as §1
# [5] = peptide modifications: H2AS1ph H2AR3me2a, binder concentration: 1:2,000 dilution
# [6] = peptide modifications: H2AS1ph H2AR3me2a, binder concentration: 1:10,000 dilution
# [7] = peptide modifications: H2AR3cit H2AK5ac, binder concentration: 1:2,000 dilution
# [8] = peptide modifications: H2AR3cit H2AK5ac, binder concentration: 1:10,000 dilution
# [9] = peptide modifications: H2AS1ph H2AK9ac, binder concentration: 1:2,000 dilution
# [10] = peptide modifications: H2AS1ph H2AR3me2s, binder concentration: 1:2,000 dilution
# [11] = peptide modifications: H2AS1ph H2AR3me2s, binder concentration: 1:10,000 dilution
# [12] = peptide modifications: H2AS1ph H2AR3cit, binder concentration: 1:2,000 dilution
# [13] = peptide modifications: H2AS1ph H2AR3cit, binder concentration: 1:10,000 dilution
# [14] = peptide modifications: H2AK9ac, binder concentration: 1:2,000 dilution
# [15] = peptide modifications: H2AK9ac, binder concentration: 1:10,000 dilution
# [16] = peptide modifications: H2AK5ac, binder concentration: 1:2,000 dilution
# [17] = peptide modifications: H2AK5ac, binder concentration: 1:10,000 dilution
# [18] = peptide modifications: H2AS1ph H2AK5ac H2AK9ac, binder concentration: 1:2,000 dilution
# [19] = peptide modifications: H2AS1ph H2AK5ac H2AK9ac, binder concentration: 1:10,000 dilution
# [20] = peptide modifications: H2AR3me2s H2AK5ac, binder concentration: 1:2,000 dilution
# [21] = peptide modifications: H2AR3me2s H2AK5ac, binder concentration: 1:10,000 dilution
# [22] = peptide modifications: H2AR3me2s, binder concentration: 1:2,000 dilution
# [23] = peptide modifications: H2AR3me2s, binder concentration: 1:10,000 dilution
binder,measurement,setting,value
SGRGKQGGKARAK [H2A 1-13 Sph G Rme2a G K Q G G K A R A K],peptide microarray binding signal,"[1]; peptide modifications: H2AS1ph H2AR3me2a, binder concentration: 50 nM",0.00235 ± 9e-05
same,peptide microarray binding signal,"[1]; peptide modifications: H2AS1ph H2AR3me2a, binder concentration: 500 nM",0.00381 ± 0.00015
same,peptide microarray binding signal,"[2]; peptide modifications: H2AS1ph H2AR3me2a, binder concentration: 10 nM",0.003223 ± 1.8e-05
same,peptide microarray binding signal,"[2]; peptide modifications: H2AS1ph H2AR3me2a, binder concentration: 100 nM",0.00206 ± 4.1e-05
same,peptide microarray binding signal,[3]; [5],0.000472 ± 1.2e-05
same,peptide microarray binding signal,[3]; [6],0.000685 ± 7.2e-06
same,peptide microarray binding signal,[4]; [5],0.000332 ± 3.4e-06
same,peptide microarray binding signal,[4]; [6],0.000577 ± 6.2e-06
SGRGKQGGKARAK [H2A 1-13 S G Rcit G Kac Q G G K A R A K],peptide microarray binding signal,"[1]; peptide modifications: H2AR3cit H2AK5ac, binder concentration: 50 nM",0.00389 ± 0.00015
same,peptide microarray binding signal,"[1]; peptide modifications: H2AR3cit H2AK5ac, binder concentration: 500 nM",0.00481 ± 0.00026
same,peptide microarray binding signal,"[2]; peptide modifications: H2AR3cit H2AK5ac, binder concentration: 10 nM",0.00519 ± 0.00013
same,peptide microarray binding signal,"[2]; peptide modifications: H2AR3cit H2AK5ac, binder concentration: 100 nM",0.00567 ± 0.00026
same,peptide microarray binding signal,[3]; [7],0.001 ± 3.7e-05
same,peptide microarray binding signal,[3]; [8],0.0016
same,peptide microarray binding signal,[4]; [7],0.000634 ± 9.9e-06
same,peptide microarray binding signal,[4]; [8],0.0015 ± 4.4e-05
SGRGKQGGKARAK [H2A 1-13 Sph G R G K Q G G Kac A R A K],peptide microarray binding signal,"[1]; peptide modifications: H2AS1ph H2AK9ac, binder concentration: 500 nM",0.005476 ± 3.5e-05
same,peptide microarray binding signal,"[2]; peptide modifications: H2AS1ph H2AK9ac, binder concentration: 100 nM",0.00354 ± 0.00045
same,peptide microarray binding signal,[3]; [9],0.000208 ± 2.2e-06
same,peptide microarray binding signal,[4]; [9],0.000121 ± 1.3e-06
SGRGKQGGKARAK [H2A 1-13 Sph G Rme2s G K Q G G K A R A K],peptide microarray binding signal,"[1]; peptide modifications: H2AS1ph H2AR3me2s, binder concentration: 50 nM",0.00357 ± 5.8e-05
same,peptide microarray binding signal,"[1]; peptide modifications: H2AS1ph H2AR3me2s, binder concentration: 500 nM",0.00752 ± 0.00025
same,peptide microarray binding signal,"[2]; peptide modifications: H2AS1ph H2AR3me2s, binder concentration: 10 nM",0.00257 ± 5e-05
same,peptide microarray binding signal,"[2]; peptide modifications: H2AS1ph H2AR3me2s, binder concentration: 100 nM",0.00482 ± 0.0003
same,peptide microarray binding signal,[3]; [10],0.000378 ± 3.9e-06
same,peptide microarray binding signal,[3]; [11],0.000571
same,peptide microarray binding signal,[4]; [10],0.000317 ± 9.6e-06
same,peptide microarray binding signal,[4]; [11],0.000577 ± 6.2e-06
SGRGKQGGKARAK [H2A 1-13 Sph G Rcit G K Q G G K A R A K],peptide microarray binding signal,"[1]; peptide modifications: H2AS1ph H2AR3cit, binder concentration: 50 nM",0.00392 ± 8.1e-05
same,peptide microarray binding signal,"[1]; peptide modifications: H2AS1ph H2AR3cit, binder concentration: 500 nM",0.00486 ± 5.6e-05
same,peptide microarray binding signal,"[2]; peptide modifications: H2AS1ph H2AR3cit, binder concentration: 10 nM",0.00167 ± 3e-05
same,peptide microarray binding signal,"[2]; peptide modifications: H2AS1ph H2AR3cit, binder concentration: 100 nM",0.00283 ± 0.0002
same,peptide microarray binding signal,[3]; [12],0.000472 ± 2.6e-05
same,peptide microarray binding signal,[3]; [13],0.000514 ± 1.1e-05
same,peptide microarray binding signal,[4]; [12],0.000272 ± 4.9e-06
same,peptide microarray binding signal,[4]; [13],0.000692 ± 7.3e-06
SGRGKQGGKARAK [H2A 1-13 S G R G K Q G G Kac A R A K],peptide microarray binding signal,"[1]; peptide modifications: H2AK9ac, binder concentration: 50 nM",0.00348 ± 0.0001
same,peptide microarray binding signal,"[1]; peptide modifications: H2AK9ac, binder concentration: 500 nM",0.00619 ± 0.00024
same,peptide microarray binding signal,"[2]; peptide modifications: H2AK9ac, binder concentration: 10 nM",0.00251 ± 0.00014
same,peptide microarray binding signal,"[2]; peptide modifications: H2AK9ac, binder concentration: 100 nM",0.00638 ± 0.00045
same,peptide microarray binding signal,[3]; [14],0.000547 ± 2.3e-05
same,peptide microarray binding signal,[3]; [15],0.000399
same,peptide microarray binding signal,[4]; [14],0.000227
same,peptide microarray binding signal,[4]; [15],0.00075 ± 1.6e-05
SGRGKQGGKARAK [H2A 1-13 S G R G Kac Q G G K A R A K],peptide microarray binding signal,"[1]; peptide modifications: H2AK5ac, binder concentration: 50 nM",0.00288 ± 4.3e-05
same,peptide microarray binding signal,"[1]; peptide modifications: H2AK5ac, binder concentration: 500 nM",0.0061 ± 0.00049
same,peptide microarray binding signal,"[2]; peptide modifications: H2AK5ac, binder concentration: 10 nM",0.00239 ± 2.4e-05
same,peptide microarray binding signal,"[2]; peptide modifications: H2AK5ac, binder concentration: 100 nM",0.005528 ± 4.3e-05
same,peptide microarray binding signal,[3]; [16],0.000378 ± 1e-05
same,peptide microarray binding signal,[3]; [17],0.000399
same,peptide microarray binding signal,[4]; [16],0.000227 ± 4.1e-06
same,peptide microarray binding signal,[4]; [17],0.000577 ± 6.2e-06
SGRGKQGGKARAK [H2A 1-13 Sph G R G Kac Q G G Kac A R A K],peptide microarray binding signal,"[1]; peptide modifications: H2AS1ph H2AK5ac H2AK9ac, binder concentration: 50 nM",0.00408 ± 0.00018
same,peptide microarray binding signal,"[1]; peptide modifications: H2AS1ph H2AK5ac H2AK9ac, binder concentration: 500 nM",0.00738 ± 0.00011
same,peptide microarray binding signal,"[2]; peptide modifications: H2AS1ph H2AK5ac H2AK9ac, binder concentration: 10 nM",0.00257 ± 5e-05
same,peptide microarray binding signal,"[2]; peptide modifications: H2AS1ph H2AK5ac H2AK9ac, binder concentration: 100 nM",0.00687 ± 0.00064
same,peptide microarray binding signal,[3]; [18],0.000321 ± 6.7e-06
same,peptide microarray binding signal,[3]; [19],0.000399
same,peptide microarray binding signal,[4]; [18],0.000272 ± 4.9e-06
same,peptide microarray binding signal,[4]; [19],0.000577 ± 6.2e-06
SGRGKQGGKARAK [H2A 1-13 S G Rme2s G Kac Q G G K A R A K],peptide microarray binding signal,"[1]; peptide modifications: H2AR3me2s H2AK5ac, binder concentration: 50 nM",0.00458 ± 0.00026
same,peptide microarray binding signal,"[1]; peptide modifications: H2AR3me2s H2AK5ac, binder concentration: 500 nM",0.00562 ± 0.00037
same,peptide microarray binding signal,"[2]; peptide modifications: H2AR3me2s H2AK5ac, binder concentration: 10 nM",0.00603 ± 0.00016
same,peptide microarray binding signal,"[2]; peptide modifications: H2AR3me2s H2AK5ac, binder concentration: 100 nM",0.00461 ± 7.6e-05
same,peptide microarray binding signal,[3]; [20],0.000736
same,peptide microarray binding signal,[3]; [21],0.0012 ± 1.2e-05
same,peptide microarray binding signal,[4]; [20],0.000589 ± 9.4e-06
same,peptide microarray binding signal,[4]; [21],0.00179 ± 6.1e-05
SGRGKQGGKARAK [H2A 1-13 S G Rme2s G K Q G G K A R A K],peptide microarray binding signal,"[1]; peptide modifications: H2AR3me2s, binder concentration: 50 nM",0.00696 ± 0.0016
same,peptide microarray binding signal,"[1]; peptide modifications: H2AR3me2s, binder concentration: 500 nM",0.0101 ± 0.00014
same,peptide microarray binding signal,"[2]; peptide modifications: H2AR3me2s, binder concentration: 10 nM",0.00519 ± 0.00018
same,peptide microarray binding signal,"[2]; peptide modifications: H2AR3me2s, binder concentration: 100 nM",0.00893 ± 0.00025
same,peptide microarray binding signal,[3]; [22],0.00108 ± 4.1e-05
same,peptide microarray binding signal,[3]; [23],0.00183 ± 9.6e-05
same,peptide microarray binding signal,[4]; [22],0.000755 ± 7.7e-05
same,peptide microarray binding signal,[4]; [23],0.000923 ± 2.5e-05

# — the supplement of paper PMC4022240
